Source: PubChem BioAssay AID1159580 (chemical genetic matrix, 2015)
“And” between values parts separate entries of the source, which are not always exact repeats. Equal values may be shown once. The whole screen tested about 5,500 compounds, of which about 2,000 (36%) were called active. Inconclusive results (about 18%) are left out. Rule as the data show it: active = normalized growth mostly below about 0.91 (no sharp cut-off); inconclusive = no clear call, values can overlap the other calls; inactive = mostly above about 0.92. The list shows a part of the results.

Test: chemical genetic growth profiling, strain panel (AID 1159580);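 also: tested at 20 µM; growth read once vehicle control cultures reached saturation at 30 °C; 1 = growth at the plate median or of vehicle wells; lower values mean less growth of the strain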
Details: S. cerevisiae deletion strains, growth OD

Measured: normalized growth

COC(=O)C[C@H]1C2(C)CC34OC5(C)O[C@@]6([C@H](OC)C(OC(=O)C(C)C)[C@]7(C)C(/C(=C(/OC)C(C)C)C(=O)O[C@H]7c7ccoc7)[C@@]6(O5)[C@H](OC)[C@@]3(OC)C2OC(C)=O)[C@]14C (stereo partly specified)
inactive: locus YAL013W, strain DEP1, hits give low values 1.02 | locus YAL021C, strain ccr4, hits give low values 1 | locus YAL026C, strain drs2, hits give low values 0.994 | locus YAL030W, strain snc1, hits give low values 0.984 | locus YBL061C, strain skt5, hits give low values 0.962 | locus YBR009C, strain hhf1, hits give low values 0.965 | locus YBR021W, strain FUR4, hits give low values 1.02 | locus YBR023C, strain chs3, hits give low values 0.994 | locus YBR171W, strain sec66, hits give low values 0.989 | locus YBR229C, strain ROT2, hits give low values 1.01 | locus YBR231C, strain swc5, hits give low values 0.979 | locus YBR279W, strain paf1, hits give low values 0.985 | locus YCL011C, strain gbp2, hits give low values 0.975 | locus YCL016C, strain dcc1, hits give low values 0.976 | locus YCL029C, strain bik1, hits give low values 1.03 | locus YCL069W, strain vba3, hits give low values 0.983 | locus YCR088W, strain abp1, hits give low values 0.989 | locus YDL005C, strain med2, hits give low values 0.972 | locus YDL035C, strain GPR1, hits give low values 1.03 | locus YDL040C, strain nat1, hits give low values 0.984 | locus YDL074C, strain BRE1, hits give low values 1.04 | locus YDL101C, strain DUN1, hits give low values 1.02 | locus YDL134C, strain PPH21, hits give low values 1.01 | locus YDL185W, strain tfp1, hits give low values 1.02 | locus YDL192W, strain arf1, hits give low values 1.03 | locus YDR001C, strain nth1, hits give low values 0.974 | locus YDR069C, strain doa4, hits give low values 0.96 | locus YDR101C, strain arx1, hits give low values 1.02 | locus YDR137W, strain rgp1, hits give low values 0.95 | locus YDR159W, strain sac3, hits give low values 1 | locus YDR162C, strain NBP2, hits give low values 1.02 | locus YDR195W, strain ref2 0.986 | locus YDR297W, strain sur2, hits give low values 0.967 | locus YDR318W, strain mcm21, hits give low values 1.03 | locus YDR334W, strain swr1, hits give low values 0.965 | locus YDR335W, strain msn5, hits give low values 0.97 | locus YDR388W, hits give low values 1.02 | locus YDR392W, strain spt3, hits give low values 0.992 | locus YDR502C, strain sam2, hits give low values 1 | locus YEL003W, strain gim4, hits give low values 0.976 | locus YEL037C, strain rad23, hits give low values 0.99 | locus YEL061C, strain CIN8 (second series), hits give low values 0.978 | locus YER015W, strain faa2, hits give low values 0.978 | locus YER016W, strain bim1, hits give low values 0.98 | locus YER110C, hits give low values 1.02 | locus YER111C, strain swi4, hits give low values 0.969 | locus YER155C, strain BEM2 (second series), hits give low values 0.967 | locus YER155C, strain BEM2, hits give low values 1 | locus YER167W, strain BCK2, hits give low values 1.02 | locus YFR010W, strain ubp6, hits give low values 0.992 | locus YGL078C, strain dbp3, hits give low values 0.994 | locus YGL086W, strain mad1, hits give low values 1.01 | locus YGL167C, strain pmr1, hits give low values 0.992 | locus YGL173C, strain kem1, hits give low values 0.985 | locus YGL227W, strain vid30, hits give low values 0.979 | locus YGL240W, strain doc1, hits give low values 0.965 | locus YGL248W, strain PDE1, hits give low values 1.01 | locus YGL253W, strain hxk2, hits give low values 0.983 | locus YGR135W, strain pre9, hits give low values 1.02 | locus YGR229C, strain SMI1, hits give low values 0.998 | locus YGR252W, strain gcn5, hits give low values 0.994 | locus YHR013C, strain ard1, hits give low values 0.943 | locus YHR027C, strain rpn1, hits give low values 0.994 | locus YHR030C, strain SLT2, hits give low values 0.969 | locus YHR079C, strain IRE1 (second series), hits give low values 1 | locus YHR079C, strain IRE1, hits give low values 1 | locus YHR094C, strain hxt1, hits give low values 1.01 | locus YHR129C, strain ARP1, hits give low values 1.02 | locus YHR142W, strain chs7, hits give low values 0.97 | locus YHR200W, strain rpn10, hits give low values 1.02 | locus YIL066C, strain RNR3, hits give low values 1.04 | locus YIL073C, strain SPO22, hits give low values 1.02 | locus YIL125W, strain kgd1, hits give low values 1.01 | locus YIR030C, strain dcg1, hits give low values 1.02 | locus YJL092W, strain hpr5, hits give low values 0.973 | locus YJL095W, strain BCK1 (second series), hits give low values 0.995 | locus YJL095W, strain BCK1, hits give low values 0.995 and 0.969 | locus YJL115W, strain asf1, hits give low values 0.967 | locus YJL129C, strain trk1, hits give low values 0.944 | locus YJL134W, strain LCB3, hits give low values 1.01 | locus YJL154C, strain vps35, hits give low values 0.981 | locus YJL164C, strain tpk1, hits give low values 1.01 | locus YJL166W, strain qcr8, hits give low values 0.99 | locus YJL168C, strain set2, hits give low values 1.01 | locus YJL187C, strain SWE1 (second series), hits give low values 1.01 | locus YJR043C, strain POL32, hits give low values 1.03 | locus YJR066W, strain TOR1, hits give low values 0.884 | locus YKL009W, strain mrt4, hits give low values 0.959 | locus YKL068W, hits give low values 0.998 | locus YKL085W, strain MDH1 (second series), hits give low values 1.01 | locus YKL085W, strain MDH1, hits give low values 1.01 | locus YKL160W, strain elf1, hits give low values 0.987 | locus YKR001C, strain vps1, hits give low values 0.992 | locus YKR026C, strain gcn3, hits give low values 0.983 | locus YKR091W, strain srl3, hits give low values 0.984 | locus YLL001W, strain dnm1, hits give low values 0.973 | locus YLL026W, hits give low values 0.978 | locus YLL041C, strain sdh2, hits give low values 0.987 | locus YLR027C, strain aat2, hits give low values 0.974 | locus YLR039C, strain RIC1, hits give low values 0.908 | locus YLR058C, strain SHM2, hits give low values 1.01 | locus YLR102C, strain apc9, hits give low values 1 | locus YLR113W, strain HOG1, hits give low values 1.01 | locus YLR221C, strain rsa3, hits give low values 0.976 | locus YLR258W, strain gsy2, hits give low values 0.996 | locus YLR262C, strain YPT6 (second series), hits give low values 0.997 | locus YLR262C, strain YPT6, hits give low values 0.754 | locus YLR268W, strain sec22, hits give low values 1.03 | locus YLR320W, strain mms22, hits give low values 0.988 | locus YLR342W, strain FKS1 (second series), hits give low values 0.987 | locus YLR342W, strain FKS1, hits give low values 0.982 | locus YLR357W, strain rsc2, hits give low values 1.01 | locus YLR370C, strain arc18, hits give low values 0.971 | locus YLR371W, strain rom2, hits give low values 1.04 | locus YLR384C, strain iki3, hits give low values 0.984 | locus YLR418C, strain cdc73, hits give low values 1.04 | locus YML016C, strain PPZ1, hits give low values 1.01 | locus YML032C, strain rad52, hits give low values 1 | locus YML120C, strain ndi1, hits give low values 0.982 | locus YML124C, strain tub3, hits give low values 1.01 | locus YMR058W, strain fet3, hits give low values 0.97 | locus YMR078C, strain ctf18, hits give low values 1.01 | locus YMR125W, strain sto1, hits give low values 0.986 | locus YMR129W, hits give low values 0.986 | locus YMR205C, strain PFK2, hits give low values 1 | locus YMR223W, strain ubp8, hits give low values 1.01 | locus YMR231W, strain pep5, hits give low values 0.975 | locus YMR307W, strain GAS1, hits give low values 1.23 | locus YNL067W, strain RPL9B, hits give low values 1.01 | locus YNL071W, strain lat1, hits give low values 0.989 | locus YNL153C, strain GIM3, hits give low values 1.03 | locus YNL183C, strain NPR1, hits give low values 0.935 | locus YNL209W, strain ssb2, hits give low values 0.985 | locus YNL233W, strain BNI4, hits give low values 1.04 | locus YNL248C, strain rpa49, hits give low values 0.977 | locus YNL250W, strain rad50, hits give low values 1.04 | locus YNL271C, strain bni1, hits give low values 1.02 | locus YNL298W, strain CLA4, hits give low values 1 | locus YNL307C, strain MCK1, hits give low values 1.02 | locus YNL322C, strain KRE1 (second series), hits give low values 0.972 | locus YNL322C, strain KRE1, hits give low values 1.01 | locus YNR049C, strain mso1, hits give low values 0.96 | locus YNR052C, strain pop2, hits give low values 1.03 | locus YOL006C, strain TOP1, hits give low values 1.06 | locus YOL012C, strain htz1 0.933 | locus YOL147C, strain pex11, hits give low values 1.02 | locus YOR001W, strain rrp6, hits give low values 0.967 | locus YOR061W, strain CKA2, hits give low values 1.04 | locus YOR069W, strain VPS5, hits give low values 1.01 | locus YOR070C, strain gyp1, hits give low values 1.01 | locus YOR080W, strain dia2, hits give low values 0.964 | locus YOR083W, strain WHI5, hits give low values 0.993 | locus YOR106W, strain vam3, hits give low values 0.953 | locus YOR136W, strain idh2, hits give low values 1 | locus YOR144C, strain elg1, hits give low values 1.01 | locus YOR184W, strain ser1, hits give low values 1.04 | locus YOR231W, strain MKK1, hits give low values 0.955 | locus YOR265W, strain rbl2, hits give low values 0.994 | locus YOR270C, strain vph1, hits give low values 0.866 | locus YOR290C, strain snf2, hits give low values 0.962 | locus YOR316C, strain cot1, hits give low values 1 | locus YPL051W, strain arl3, hits give low values 1 | locus YPL078C, strain atp4, hits give low values 0.964 | locus YPL106C, strain sse1, hits give low values 1.02 | locus YPL240C, strain hsp82, hits give low values 0.988 | locus YPL256C, strain CLN2, hits give low values 0.966 | locus YPR119W, strain clb2, hits give low values 1 | locus YPR141C, strain kar3, hits give low values 1.02 | locus YPR163C, strain tif3, hits give low values 1.02 | locus YPR167C, strain met16, hits give low values 1.01 | strain wtn01, hits give low values 0.995
